Compounds with a hit are over-represented: about 17% of the library has one in this group of screens.
HepG2 tox: qHTS for Inhibitors of TGF-b: Cytotox Counterscreen; HepG2 CAGA-GFP viability, ATP luminescence, 18 h; Potency, µM (series often up to 46.1 µM), inactives show at the highest dose activity change, negative = cytotoxicity, usual class: cytotoxic; hit rate 0.76% among 410,000
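CellTiter-Glo luminescence gave cytotoxicity after 18 hours at 37 degrees C. The cells were HepG2 CAGA-GFP in 1% FBS DMEM, stimulated with 500 pg/mL TGF-beta after compound addition. %Activity was normalised to no-cell wells (complete cell-killing) and DMSO (no toxicity), and curves were fitted and classified.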
HT1080 IDH1KD tx: qHTS for induction of synthetic lethality in tumor cells producing 2HG: qHTS for the HT-1080-IDH1KD cell line. HT-1080 IDH1 knockdown viability, ATP luminescence, 48 h. Potency, µM (doses to about 46.1 µM), for inactives: at the top dose activity, negative = toxicity, most hits filed as cytotoxic. hit rate 2% among 360,000;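 note: 0% = DMSO wells and -100% = cell-free medium wells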
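After a 2 h attachment period, IDH1KD HT-1080 cells took pin-transferred compound for 48 h at 37 °C; ATP-based luminescence after 10 min room-temperature reagent incubation reported viability.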
HT1080-NT tox: qHTS for induction of synthetic lethality in tumor cells producing 2HG: qHTS for the HT-1080-NT fibrosarcoma cell line | HT-1080-NT fibrosarcoma viability, CellTiter-Glo ATP luminescence, 48 h | Potency, µM (top dose mostly 46.1 µM), inactives show top-dose activity, negative = less viability, most hits filed as cytotoxic | hit rate 1.6% among 360,000;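 note: NT is the 2HG producing partner of a matched IDH1 knockdown line; 0% = DMSO-treated cells and -100% = media-only wells without cells; nearly all actives have a fitted effect of over 55% in size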
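Viability by CellTiter-Glo luminescence after 48 h compound exposure at 37C of HT-1080-NT cells (750/well, RPMI, 5% FBS). % activity scaled between DMSO wells and medium-only wells, then curve-fitted and categorized by curve class.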
DT40 TDP1 no CPT: qHTS for Inhibitors of human tyrosyl-DNA phosphodiesterase 1 (TDP1): qHTS in cells in absence of CPT; DT40 Tdp1-/- hTDP1 cells, no CPT, ATP luminescence, 48 h; Potency, µM (highest dose often 46.2 µM), for the others: top-dose activity change, negative = growth inhibition, most hits filed as inhibitors; hit rate 15% among 420,000; note: % is set by controls: 0 for no effect and ±100 for the full control effect; nearly all actives have a fitted effect of over 55% in size
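Compound effects on proliferation are scored in DT40 Tdp1-/-;hTDP1 cells in the absence of CPT. ATP levels (CellTiter-Glo luminescence) are recorded after a ≥48 hr, 37 °C incubation.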
TDP1 cell CPT: qHTS for Inhibitors of human tyrosyl-DNA phosphodiesterase 1 (TDP1): qHTS in cells in presence of CPT; chicken DT40 Tdp1-/-;hTDP1 cells + 20 nM CPT, ATP luminescence, 48 h; Potency, µM (series often up to 46.2 µM), inactives show at the top dose activity change, negative = growth inhibition, usual class: inhibitors; hit rate 12% among 420,000; AID 686979, 2013; note: % is set by controls: 0 for no effect and ±100 for the full control effect; nearly all actives have a fitted effect of over 55% in size
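Chicken DT40 Tdp1-/- cells complemented with human TDP1, 400 cells/well, exposed to compounds plus 20 nM camptothecin for at least 48 h at 37 C; viability read as ATP content by CellTiter-Glo luminescence.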
TGFb inhibitor: qHTS for Inhibitors of TGF-b; Potency, µM (top dose mostly 46.1 µM), for inactives: at the highest dose activity, negative = inhibition, usual class: inhibitors; hit rate 1.2% among 410,000; HepG2 CAGA-GFP TGF-b/SMAD3 reporter, GFP fluorescence, 18 h; TGF-beta stimulated, 500 pg/mL final; note: % is set by controls: 0 for no effect and ±100 for the full control effect; nearly all actives have a fitted effect of over 65% in size
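Read-out: total well GFP (ex488/em500-530) summed from mean per-cell fluorescence. Cells: HEPG2 CAGA-GFP, 1% FBS DMEM, 18 h at 37 degrees C with 500 pg/mL final TGF-beta. Unstimulated wells served as the full-inhibition control; stimulated DMSO wells = 0%.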
* = called active by the depositor; ? = inconclusive; . = not tested or not shown; ! = not confirmed by another sample. Calls come from the whole dose curve; as a rule, active = well fitted curve in the direction sought with a large enough effect; inconclusive = small, poorly fitted or top-dose-only effect, or another doubt; inactive = no such curve, though single readings can be large; an effect the other way counts as inactive or inconclusive. Potency is the fitted concentration of half-maximal effect.

SMILES	HepG2 tox	HT1080 IDH1KD tx	HT1080-NT tox	DT40 TDP1 no CPT	TDP1 cell CPT	TGFb inhibitor
O=C(COc1ccc(-c2ccccc2)cc1)NNC(=O)NC1CCCCC1	-26%	-17%	-6%	-26%	-2%	0%
CC1/C=C/C=C/C=C/C=C/C=C/C=C/C=C/C(OC2OC(C)C(O)C(N)C2O)CC2O[C@@](O)(CC(O)CC(O)C(O)CCC(O)CC(O)CC(=O)OC(C)[C@H](C)C1O)CC(O)C2C(=O)O (stereo partly specified)	.	.	.	0%	-1%	.
Clc1ccc(OCc2cn3cccnc3n2)c2ncccc12	12%	2%	1%	-4%	2%	8%
O=C1C2C3C=CC([C@@H]2C(=O)N1C1CCCCC1)[C@H]1C(=O)N(C2CCCCC2)C(=O)C31 (stereo partly specified)	-5%	11%	12%	?	?	1%
COc1ccc(NCc2n[nH]c(=O)c3ccccc23)cc1	-29%	-14%	-2%	?	?	?
CC(C)Cn1c(=O)c(C(=O)Nc2cnccn2)c(O)c2ccccc21	-12%	5%	1%	26µM*	?	9%
CCCN(CCC)S(=O)(=O)c1ccc(N2CCCC2=O)c([N+](=O)[O-])c1	1%	5%	9%	-2%	?	-4%
O=C(CSc1nc2c([nH]c3ccccc32)c(=O)n1-c1cccc(Cl)c1)N1CCOCC1	-5%	?	?	15µM*!	18µM*!	?
C[C@@H]1CCCCCCCCC(=O)OCCN[C@H](C)CCCCCCCCC(=O)OCCN[C@H](C)CCCCCCCCC(=O)OCCN1	-64%	-24%	-26%	21µM*	13µM*	16µM*
CCNC(=O)c1ccc(C)c(-n2c(C)nc3cccnc32)c1	2%	.	.	-1%	4%	0%
CC(C)(C)NC(=O)COC(=O)c1ccccc1Nc1ccc(SC(F)F)cc1	-10%	-13%	-21%	16µM*	?	?
Cc1cc(C(=O)OCC(=O)Nc2ccccc2C(F)(F)F)on1	-8%	-2%	-3%	-1%	7%	17%
O=C(CSc1nc2ccc(Cl)cc2[nH]1)NCCc1ccc(Cl)cc1	-1%	-25%	?	?	?	?
Cc1cc(NC(=O)CC#N)n(-c2nc3ccccc3[nH]2)n1	-35%	3%	8%	?	?	-29%
CCN1C(=O)CSC1=Nc1ccc(OC)cc1	-5%	14%	12%	-5%	7%	25%
O=S(=O)(c1ccccc1F)N1CCC(Oc2ccc(-n3cnnn3)cc2)CC1	-27%	?	?	23µM*	?	?
O=C(Nc1cccc2ccccc12)c1ccc([N+](=O)[O-])o1	-128%	13µM*	?	26µM*	15µM*	?
Cc1ccc2nc(Cl)c3nnnn3c2c1	6.3µM*	13µM*	0%	2.6µM*	1.8µM*	?
O=C(CC(C(=O)O)c1cccc(Cl)c1Cl)c1ccccc1 (stereo unspecified)	-16%	12%	1%	-11%	-6%	0%
Cc1cccc(NC(=S)NC(=O)/C=C/c2ccco2)c1	-10%	?	?	?	3.3µM*	-11%

Screens from PubChem BioAssay.
